In the supplement of paper PMC6555819:

How the values were obtained:
Assay in all cases: PBM binding z-score (relative to random genomic background probes); higher = stronger binding; sequences stand for … in GC…GCGATTGACAGCGTAGAATGAAGG
[1] = test system: RARb homodimer (NR concentration 270 nM)
Method in brief: (§1)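 Probes were double-stranded and carried 34-nt variable regions with direct-repeat seeds, single-nucleotide variants, half-site ablations and random human genomic background sequences, printed on custom Agilent 4×180K protein-binding microarrays. Arrays were incubated 1 h with ligand-free nuclear receptor dimers in PBS pH 7.4, 2% milk, 0.02% Triton X-100, 1 mM DTT, 0.2 mg/mL BSA and 0.4 mg/ml salmon testes DNA. Antibodies against each partner (one per run) detected binding, and scanned fluorescence was regression-normalized. Binding z-scores use the random background probes as reference.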

[2] = test system: RARg:RXRa (NR concentration 270 nM, RXRa partner concentration 90 nM)
Method in brief: as §1

[3] = test system: RARg homodimer (NR concentration 270 nM)
Method in brief: as §1

[4] = test system: RXRa DBDmut IVT, anti-RXR (DBD mutation: RXRa K156A/R161A, NR concentration 90 nM)
Method in brief: as §1

[5] = test system: RXRa homodimer (NR concentration 180 nM)
Method in brief: as §1

[6] = test system: THRa:RXRa (NR concentration 90 nM, RXRa partner concentration 90 nM)
Method in brief: as §1

[7] = test system: THRa homodimer (NR concentration 90 nM)
Method in brief: as §1

[8] = test system: VDR homodimer (NR concentration 270 nM)
Method in brief: as §1

| Sequence | PBM binding z-score [1] | PBM binding z-score [2] | PBM binding z-score [3] | PBM binding z-score [4] | PBM binding z-score [5] | PBM binding z-score [6] | PBM binding z-score [7] | PBM binding z-score [8] |
| --- | --- | --- | --- | --- | --- | --- | --- | --- |
| CGGCCTAGGTCAGGGCCAGTATAGGAGGAACGTT | 2.4 | 2.84 | 3.41 | -0.731 | 1.5 | 1.8 | 0.0895 | -0.395 |
| CCTATTAGTTGACCATAAGGGCAACCGGAGCTCG | 2.03 | 1.22 | 1.19 | 0.709 | 0.658 | 1.87 | 1.53 | 1.15 |
| GCTTGTATATCAAGGTTAAGAAAGACTAAGCTAA | 0.176 | 0.526 | 0.28 | 0.464 | 0.746 | 1.24 | -0.21 | -0.0299 |
| CCTCGGAGGACAGAAGGTCAGAGCAGTCCGCTTT | 3.7 | 3.53 | 3.41 | 0.444 | 2.16 | 2.67 | -0.117 | 0.311 |
| TTACCAAGGTGATAGGTCGTTGATGCACGCCTTG | 0.852 | 0.727 | 0.286 | -0.12 | 1.51 | 1.25 | 0.482 | 0.256 |
| CCTACTTGGCCATCAGGTCATTGATATCAACGTT | 2.89 | 2.15 | 2.12 | 1.5 | 1.43 | 3.39 | 3.64 | 2.19 |
| CCGACTGCGGCAGAAAGGTTACCATACCATCCGG | 1.92 | 0.857 | 0.647 | -0.0879 | 1.57 | 1.02 | 0.00107 | -0.0446 |
| TCGAGTAGGTTAGTCGGGACATTCAGCCAACATA | 0.0324 | -0.106 | 0.0152 | 0.327 | 0.107 | 1.39 | 0.328 | 0.0666 |
| GCGACTGCGGCAAAGCAGGTTACCATAAGGTTGG | 0.0926 | -0.183 | -0.487 | -0.499 | -0.0388 | 0.953 | -0.402 | -0.315 |
| GGAACGAGGGCAAGTTGCTAGCAGAGTTTGATGG | 1.37 | 1.23 | 2.1 | 2.26 | 0.745 | 0.911 | -0.229 | 1.44 |
| ATCTCTAGGTCACCAAGTTCAGTGAATGCCGAAC | 4.45 | 5.35 | 6.25 | 2.74 | 4.73 | 3.89 | 3.22 | 6.15 |
| CGAACGAGGGCATGAGTTGATAGGAAATGCCGAT | 0.511 | 1.1 | 1.71 | 2.4 | 0.923 | 1.07 | -0.419 | 1.41 |
| ATCTCTAGGTAAGACTCAGTTCAGTGAGGAACGC | 0.438 | 0.383 | 0.447 | 0.293 | 0.124 | 0.714 | 0.481 | 1.3 |
| ATACCAAGGTGATCCTGAGGTCGTTGATACTAAC | 1.82 | 2.54 | 0.948 | 0.968 | 2.08 | 3.67 | 2.52 | 2.87 |
